# Measured values reported in the supplement of paper PMC8728848.
# This is one part of a sample in which the strongest signals are shown more often than they occur.
# Tests used:
# Test in all cases: glycan array binding signal (z-score within array); higher = stronger binding
# Settings in all cases: glycan notation: IUPAC condensed, linker removed
# [1] = target: Fuc(a1-2)Gal(b1-3)GlcNAc(b1-2)Man(a1-3)[Fuc(a1-2)Gal(b1-3)GlcNAc(b1-2)Man(a1-6)]Man(b1-4)GlcNAc(b1-4)GlcNAc
# Procedure, shortened: (§1)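 Glycan array binding is given as a within-array Z-score, which can be read as non-binding when negative. The arrays, 3228 of them, came from the Consortium for Functional Glycomics database and were retained only where the protein sequence was available. Z-scores were averaged across arrays of the same protein sequence at different concentrations or buffers and across linkers.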
# [2] = target: Fuc(a1-2)Gal(b1-4)[Fuc(a1-3)]GlcNAc(b1-3)[Neu5Ac(a2-6)Gal(b1-4)GlcNAc(b1-6)]Gal(b1-4)Glc
# Procedure, shortened: as §1
# [3] = target: Fuc(a1-2)Gal6S(b1-4)Glc6S
# Procedure, shortened: as §1
# [4] = target: Fuc(a1-2)[Gal(a1-3)]Gal(b1-3)GlcNAc(b1-2)Man(a1-3)[Fuc(a1-2)[Gal(a1-3)]Gal(b1-3)GlcNAc(b1-2)Man(a1-6)]Man(b1-4)GlcNAc(b1-4)GlcNAc
# Procedure, shortened: as §1
# [5] = target: Fuc(a1-2)[GalNAc(a1-3)]Gal(b1-3)GlcNAc(b1-3)GalNAc
# Procedure, shortened: as §1
# [6] = target: Fuc(a1-2)[GalNAc(a1-3)]Gal(b1-4)GlcNAc(b1-2)Man(a1-3)[Fuc(a1-2)[GalNAc(a1-3)]Gal(b1-4)GlcNAc(b1-2)Man(a1-6)]Man(b1-4)GlcNAc(b1-4)[Fuc(a1-6)]GlcNAc
# Procedure, shortened: as §1
# [7] = target: Fuc(a1-4)GlcNAc
# Procedure, shortened: as §1
# [8] = target: Gal(a1-3)Gal(b1-3)GlcNAc(b1-2)Man(a1-3)[Gal(a1-3)Gal(b1-3)GlcNAc(b1-2)Man(a1-6)]Man(b1-4)GlcNAc(b1-4)GlcNAc
# Procedure, shortened: as §1
# [9] = target: Gal(a1-3)[Gal(a1-4)]Gal(b1-4)GlcNAc
# Procedure, shortened: as §1
# [10] = target: Gal(b1-3)GalNAc(a1-3)[Fuc(a1-2)]Gal(b1-4)Glc
# Procedure, shortened: as §1
# [11] = target: Gal(b1-3)GalNAc(b1-4)[Neu5Ac(a2-3)]Gal(b1-4)Glc
# Procedure, shortened: as §1
# [12] = target: Gal(b1-3)GlcNAc(b1-3)Gal(b1-4)[Fuc(a1-3)]GlcNAc(b1-6)[Gal(b1-3)GlcNAc(b1-3)]Gal(b1-4)Glc
# Procedure, shortened: as §1
# [13] = target: Gal(b1-4)GalNAc(a1-3)[Fuc(a1-2)]Gal(b1-4)GlcNAc
# Procedure, shortened: as §1
# [14] = target: Gal(b1-4)GlcNAc(b1-2)[Gal(b1-4)GlcNAc(b1-6)]Man(a1-6)[Gal(b1-4)GlcNAc(b1-2)Man(a1-3)]Man(b1-4)GlcNAc(b1-4)GlcNAc
# Procedure, shortened: as §1
# [15] = target: Gal(b1-4)GlcNAc(b1-2)[Gal(b1-4)GlcNAc(b1-6)]Man(a1-6)[GlcNAc(b1-4)][Gal(b1-4)GlcNAc(b1-2)[Gal(b1-4)GlcNAc(b1-4)]Man(a1-3)]Man(b1-4)GlcNAc(b1-4)[Fuc(a1-6)]GlcNAc
# Procedure, shortened: as §1
# [16] = target: Gal(b1-4)GlcNAc(b1-3)Gal(b1-3)GalNAc
# Procedure, shortened: as §1
# [17] = target: Gal(b1-4)GlcNAc(b1-3)Gal(b1-4)GlcNAc(b1-3)Gal(b1-4)GlcNAc(b1-3)Gal(b1-4)GlcNAc(b1-2)[Gal(b1-4)GlcNAc(b1-3)Gal(b1-4)GlcNAc(b1-3)Gal(b1-4)GlcNAc(b1-3)Gal(b1-4)GlcNAc(b1-6)]Man(a1-6)[Gal(b1-4)GlcNAc(b1-3)Gal(b1-4)GlcNAc(b1-3)Gal(b1-4)GlcNAc(b1-3)Gal(b1-4)GlcNAc(b1-2)Man(a1-3)]Man(b1-4)GlcNAc(b1-4)[Fuc(a1-6)]GlcNAc
# Procedure, shortened: as §1
# [18] = target: Gal(b1-4)GlcNAc(b1-3)Gal(b1-4)GlcNAc(b1-3)GalNAc
# Procedure, shortened: as §1
# [19] = target: Gal3S(b1-4)Glc
# Procedure, shortened: as §1
# [20] = target: Gal3S(b1-4)[Fuc(a1-3)]Glc6S
# Procedure, shortened: as §1
# [21] = target: Gal3S6S(b1-4)GlcNAc6S
# Procedure, shortened: as §1
# [22] = target: Gal4S6S(b1-4)GlcNAc
# Procedure, shortened: as §1
# [23] = target: Gal6P(b1-4)GlcNAc
# Procedure, shortened: as §1
# [24] = target: Gal6S(b1-3)GlcNAc
# Procedure, shortened: as §1
# [25] = target: GalNAc(b1-3)Gal(a1-4)Gal(b1-4)GlcNAc
# Procedure, shortened: as §1
# [26] = target: GalNAc(b1-4)GlcNAc
# Procedure, shortened: as §1
# [27] = target: GalNAc(b1-4)GlcNAc(b1-2)Man(a1-3)[GalNAc(b1-4)GlcNAc(b1-2)Man(a1-6)]Man(b1-4)GlcNAc(b1-4)GlcNAc
# Procedure, shortened: as §1
# [28] = target: GalNAc3S(b1-4)GlcNAc
# Procedure, shortened: as §1
# [29] = target: Glc(a1-6)Glc(a1-6)Glc(a1-6)Glc
# Procedure, shortened: as §1
# [30] = target: GlcNAc(a1-4)Gal(b1-4)GlcNAc(b1-3)Gal(b1-4)Glc
# Procedure, shortened: as §1
# [31] = target: GlcNAc(a1-4)Gal(b1-4)GlcNAc(b1-3)Gal(b1-4)[Fuc(a1-3)]GlcNAc(b1-3)Gal(b1-4)[Fuc(a1-3)]GlcNAc
# Procedure, shortened: as §1
# [32] = target: GlcNAc(b1-2)Man(a1-3)[GlcNAc(b1-2)Man(a1-6)]Man(b1-4)GlcNAc(b1-4)[Fuc(a1-6)]GlcNAc
# Procedure, shortened: as §1
# [33] = target: GlcNAc(b1-3)Gal(b1-4)GlcNAc(b1-2)Man(a1-3)[GlcNAc(b1-3)Gal(b1-4)GlcNAc(b1-2)Man(a1-6)]Man(b1-4)GlcNAc(b1-4)[Fuc(a1-6)]GlcNAc
# Procedure, shortened: as §1
# [34] = target: GlcNAc(b1-3)Gal(b1-4)GlcNAc(b1-6)[Gal(b1-3)]GalNAc
# Procedure, shortened: as §1
# [35] = target: GlcNAc(b1-6)GalNAc
# Procedure, shortened: as §1
# [36] = target: Man(a1-2)Man(a1-3)[Man(a1-2)Man(a1-6)]Man
# Procedure, shortened: as §1
# [37] = target: Man(a1-2)Man(a1-3)[Man(a1-2)Man(a1-6)]Man(a1-6)[Man(a1-2)Man(a1-2)Man(a1-3)]Man
# Procedure, shortened: as §1
# [38] = target: Man(a1-2)Man(a1-6)[Man(a1-3)]Man(a1-6)[Man(a1-2)Man(a1-2)Man(a1-3)]Man
# Procedure, shortened: as §1
# [39] = target: Man(a1-3)[Man(a1-6)]Man(a1-6)[Man(a1-3)]Man
# Procedure, shortened: as §1
# [40] = target: Man(a1-6)Man
# Procedure, shortened: as §1
# [41] = target: Neu5Ac(a2-3)Gal(b1-3)GalNAc
# Procedure, shortened: as §1
# [42] = target: Neu5Ac(a2-3)Gal(b1-4)GlcNAc
# Procedure, shortened: as §1
# [43] = target: Neu5Ac(a2-3)Gal(b1-4)GlcNAc(b1-3)Gal(b1-3)GlcNAc
# Procedure, shortened: as §1
# [44] = target: Neu5Ac(a2-3)Gal(b1-4)GlcNAc(b1-6)[Gal(b1-3)]GalNAc
# Procedure, shortened: as §1
# [45] = target: Neu5Ac(a2-3)Gal(b1-4)[Fuc(a1-3)]GlcNAc(b1-3)GalNAc
# Procedure, shortened: as §1
# [46] = target: Neu5Ac(a2-3)GalNAc
# Procedure, shortened: as §1
# [47] = target: Neu5Ac(a2-6)Gal(b1-4)GlcNAc(b1-2)Man(a1-3)[GlcNAc(b1-2)Man(a1-6)]Man(b1-4)GlcNAc(b1-4)GlcNAc
# Procedure, shortened: as §1
# [48] = target: Neu5Ac(a2-8)Neu5Ac(a2-8)Neu5Ac(a2-3)[Gal(b1-3)GalNAc(b1-4)]Gal(b1-4)Glc
# Procedure, shortened: as §1
# [49] = target: Neu5Gc(a2-8)Neu5Gc(a2-3)Gal(b1-4)GlcNAc
# Procedure, shortened: as §1
binder,measurement,setting,value
GS13455A-bfa-343-25-343 (Bacteroides fragilis) (protein) KDEIQIVDQDTSWQMDNKYIEEDIREQLGIDPFTDLVYLGYYGNPYTQLEAINDLVNTTLVGKNELSFKVKVTKPYKEDIKVNLMKEDKLVTDFPEMAEGIPLFPSENCTFEGGVLKAGELETTVKLTLKDVEKLNNLSGYVMAIKLTMEGSHEHLAIARTRSSYFVKLNLSIRLDNIDSSNKKIEGKGFNKEISFKSDIRPDKLGSLNDGNFTANNWYTSNANNYLTIILPEKQSLKGFRLDTNTSPSGSYMLKSCRVMVETPDGNWVNHGVFDRKSMDGIAYISFKKPVECTKVRFENMMAFNGRFSVDVNEVTAFR,glycan array binding signal (z-score),[1],-0.69
same,glycan array binding signal (z-score),[2],-0.309
same,glycan array binding signal (z-score),[3],0.254
same,glycan array binding signal (z-score),[4],-0.738
same,glycan array binding signal (z-score),[5],2.29
same,glycan array binding signal (z-score),[6],1.46
same,glycan array binding signal (z-score),[7],20.2
same,glycan array binding signal (z-score),[8],-0.044
same,glycan array binding signal (z-score),[9],1.91
same,glycan array binding signal (z-score),[10],-0.504
same,glycan array binding signal (z-score),[11],-0.051
same,glycan array binding signal (z-score),[12],-0.016
same,glycan array binding signal (z-score),[13],-0.716
same,glycan array binding signal (z-score),[14],-0.11
same,glycan array binding signal (z-score),[15],-0.04
same,glycan array binding signal (z-score),[16],0.107
same,glycan array binding signal (z-score),[17],0.144
same,glycan array binding signal (z-score),[18],-0.065
same,glycan array binding signal (z-score),[19],1.7
same,glycan array binding signal (z-score),[20],1.38
same,glycan array binding signal (z-score),[21],1.68
same,glycan array binding signal (z-score),[22],0.197
same,glycan array binding signal (z-score),[23],-0.523
same,glycan array binding signal (z-score),[24],-0.365
same,glycan array binding signal (z-score),[25],1.43
same,glycan array binding signal (z-score),[26],-0.125
same,glycan array binding signal (z-score),[27],1.75
same,glycan array binding signal (z-score),[28],-0.39
same,glycan array binding signal (z-score),[29],-0.604
same,glycan array binding signal (z-score),[30],0.059
same,glycan array binding signal (z-score),[31],1.64
same,glycan array binding signal (z-score),[32],-0.409
same,glycan array binding signal (z-score),[33],0.601
same,glycan array binding signal (z-score),[34],-0.194
same,glycan array binding signal (z-score),[35],-0.656
same,glycan array binding signal (z-score),[36],-0.554
same,glycan array binding signal (z-score),[37],-0.701
same,glycan array binding signal (z-score),[38],0.988
same,glycan array binding signal (z-score),[39],-0.129
same,glycan array binding signal (z-score),[40],0.205
same,glycan array binding signal (z-score),[41],0.08
same,glycan array binding signal (z-score),[42],-0.152
same,glycan array binding signal (z-score),[43],0.34
same,glycan array binding signal (z-score),[44],-0.414
same,glycan array binding signal (z-score),[45],3.25
same,glycan array binding signal (z-score),[46],-0.681
same,glycan array binding signal (z-score),[47],0.878
same,glycan array binding signal (z-score),[48],-0.113
same,glycan array binding signal (z-score),[49],0.527
